Measurements published in PubChem BioAssay (Tox21).
Values joined by “and” are separate entries in the source; they are usually repeats but may differ in a detail not shown here. Equal entries are not always repeated. Results filed as inconclusive are left out. Entries that show only a call come without a potency. A structure can be active in one record and inactive in another. Active and inactive are the calls of the source. Unless noted, calls follow the shape of the full dose curve.

Columns and labels:
[1] = qHTS assay to identify small molecule agonists of the vitamin D receptor (VDR) signaling pathway - cell viability counter screen (AID 743224; active = well fitted curve in the direction sought with a large enough effect in the repeat runs; an effect the other way counts as inactive or inconclusive; also: nearly all actives have a fitted effect of over 50% in size; also: potency is read from the fitted curve at half-maximal effect)
In short: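 Cells: VDR-bla, 2,000/well, settled 4 h. Treatment: compounds in DMSO, 16 h, 37C/5% CO2. Readout: CellTiter-Glo luminescence after 30 min RT.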

[2] = qHTS assay to identify small molecule antagonists of the vitamin D receptor (VDR) signaling pathway - cell viability counter screen (AID 743225; active = well fitted curve in the direction sought with a large enough effect in the repeat runs; an effect the other way counts as inactive or inconclusive; also: nearly all actives have a fitted effect of over 50% in size; also: potency is read from the fitted curve at half-maximal effect)
In short: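 HEK293T VDR-bla; cpd + 1a,25-(OH)2D3 3 nM final, 16 h 37C/5% CO2; B/G FRET substrate 2 h RT; then CellTiter-Glo 30 min RT, luminescence.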

[3] = qHTS assay to identify small molecule agonists of the NFkB signaling pathway - cell viability counter screen (AID 1159515); also: nearly all actives have a fitted effect of over 55% in size; also: potency is read from the fitted curve at half-maximal effect
In short: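 Cells are seeded (2,000 NFkB-bla ME-180 per well), rested overnight, and dosed with DMSO-dissolved compounds for 5 hr at 37 C. Viability is then read by CellTiter-Glo luminescence after 30 min at room temperature.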

[4] = qHTS assay to identify small molecule agonists of the endoplasmic reticulum stress response signaling pathway (AID 1159516; active = well fitted activation curve with a large enough effect in the signal ratio in the repeat runs, not every such curve was filed as active; the % refers to the signal ratio)
In short: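 Cells are seeded at 1,500 per well and incubated overnight. Compounds in DMSO are added for 5 hr at 37 C, then beta-lactamase FRET substrate for 2 hr at room temperature, and fluorescence at 460 and 530 nm is measured.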

[5] = qHTS assay to identify small molecule agonists of the endoplasmic reticulum stress response signaling pathway - cell viability counter screen (AID 1159517); also: nearly all actives have a fitted effect of over 50% in size; also: potency is read from the fitted curve at half-maximal effect
In short: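 ESRE-bla HeLa cells (1,500/well) were plated overnight at 37 C and exposed to compounds for 5 hr. After the 2 hr beta-lactamase substrate read, CellTiter-Glo went into the same wells, and luminescence was read after 30 min at room temperature.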

[6] = qHTS assay to identify small molecule antagonists of the retinoid-related orphan receptor gamma (ROR-gamma) signaling pathway - cell viability counter screen (AID 1159520; active = well fitted curve in the direction sought with a large enough effect in the repeat runs; an effect the other way counts as inactive or inconclusive; also: nearly all actives have a fitted effect of over 50% in size; also: potency is read from the fitted curve at half-maximal effect)
In short: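 Cytotoxicity was read from cellular ATP (CellTiter-Glo luminescence) after 16 hr at 37 C with 1 uM doxycycline induction. The inducer was added 2 hr after compound transfer to Tet-on ROR gamma CHO cells.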

[7] = biological target: Nuclear receptor ROR-gamma (Homo sapiens) (UniProt P51449); assay: qHTS assay to identify small molecule antagonists of the retinoid-related orphan receptor gamma (ROR-gamma) signaling pathway (AID 1159521; active = well fitted curve in the direction sought with a large enough effect in the repeat runs; an effect the other way counts as inactive or inconclusive; also: nearly all actives have a fitted effect of over 50% in size; also: potency is read from the fitted curve at half-maximal effect)
In short: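 Cells were plated, rested 4 h at 37 C, exposed to compounds for 2 h, then given 1 uM final doxycycline hyclate to induce RORγ expression. After 16 h, ONE-Glo luminescence from the ROR response element reporter was measured.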

[8] = qHTS assay to identify small molecule agonists of the AP-1 signaling pathway - cell viability counter screen (AID 1159525); also: nearly all actives have a fitted effect of over 55% in size; also: potency is read from the fitted curve at half-maximal effect
In short: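 Intracellular ATP by Cell Titer Glo luminescence (30 min, RT) in the same ME-180 AP-1-bla wells after the 5 h compound exposure at 37 °C. Normalised to tetra n-octyl ammonium bromide and DMSO controls.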

[9] = qHTS assay to identify small molecule agonists of the AP-1 signaling pathway (AID 1159526)
[10] = biological target: Retinoic acid receptor RXR-alpha (Homo sapiens) (UniProt P19793); assay: qHTS assay to identify small molecule agonists of the RXR signaling pathway (AID 1159527); also: nearly all actives have a fitted effect of over 35% in size
Chain of Retinoic acid receptor RXR-alpha (Homo sapiens) (P19793 whole entry, looked up): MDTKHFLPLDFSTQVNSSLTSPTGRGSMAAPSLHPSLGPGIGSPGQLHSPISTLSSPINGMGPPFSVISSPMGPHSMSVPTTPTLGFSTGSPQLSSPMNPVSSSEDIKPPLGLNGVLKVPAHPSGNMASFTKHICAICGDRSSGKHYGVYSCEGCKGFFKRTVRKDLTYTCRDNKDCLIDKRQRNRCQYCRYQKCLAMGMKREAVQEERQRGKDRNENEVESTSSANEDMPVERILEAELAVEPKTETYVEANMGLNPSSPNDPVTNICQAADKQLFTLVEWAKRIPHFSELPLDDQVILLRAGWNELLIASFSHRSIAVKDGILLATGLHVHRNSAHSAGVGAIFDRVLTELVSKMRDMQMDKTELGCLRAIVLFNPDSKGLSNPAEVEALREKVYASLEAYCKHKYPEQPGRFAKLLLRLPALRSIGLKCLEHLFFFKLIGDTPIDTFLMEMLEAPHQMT
In short: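 Cells plated at 2,000/well, rested 5 hr at 37 C, pin-dosed with DMSO compound solutions, incubated 16 hr, then loaded with B/G FRET substrate for 2 hr at RT before dual-emission fluorescence reading.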

Row | Compound | Potency [1] | Potency [2] | Potency [3] | Potency [4] | Potency [5] | Potency [6] | Potency [7] | Potency [8] | outcome [9] | Potency [10]
1 | CC(C)=CC1C(C(=O)OCc2cccc(Oc3ccccc3)c2)C1(C)C (stereo not given) | inactive | inactive | inactive | inactive | inactive | inactive | inactive | inactive | inactive | 
2 | CCCCCCCCCCCCCl | inactive | inactive | inactive | inactive | inactive | inactive | inactive | inactive | inactive | inactive
3 | C[C@]12CC[C@H]3[C@@H](CCC4=CC(=O)CC[C@@H]43)[C@@H]1CC[C@@H]2O | inactive | inactive | inactive | inactive | inactive | inactive | inactive | inactive | inactive | inactive
4 | CCNc1nc(Cl)nc(NC(C)(C)C#N)n1 | inactive | inactive | inactive | inactive | inactive | inactive | inactive | inactive | inactive | 
5 | Nc1ccc([N+](=O)[O-])cc1N | inactive | inactive | inactive | inactive | inactive | inactive | 9.68 µM (active) and 30.6 µM (active) | 34.7 µM (active) and inactive | inactive | inactive
6 | CC(O)CN(CC(C)O)CC(C)O (stereo not given) | inactive | inactive | inactive | inactive | inactive | inactive | inactive | inactive | inactive | inactive
7 | CC1CC(=O)O1 (stereo not given) | inactive | inactive | inactive | inactive | inactive | inactive | inactive | inactive | inactive | inactive
8 | C=CC(=O)OCC(CC)(COC(=O)C=C)COC(=O)C=C | 20 µM (active) and 11 µM (active) | 20 µM (active) and 17.4 µM (active) | inactive | inactive | inactive and 24.5 µM (active) |  | 3.15 µM (active) and 6.86 µM (active) | inactive |  | 
9 | Oc1ccc(Cl)cc1Cc1ccccc1 | inactive |  | 54.9 µM (active) and 49.6 µM (active) | inactive | 49 µM (active) and inactive | 61.1 µM (active) and inactive |  | 54.9 µM (active) and 44.2 µM (active) |  | 
10 | CC(C)=CC1C(C(=O)OCN2C(=O)C3=C(CCCC3)C2=O)C1(C)C (stereo not given) | inactive | inactive | inactive | inactive | inactive | inactive |  | inactive |  | 
11 | OC(c1ccc(Cl)cc1)(c1cncnc1)c1ccccc1Cl (stereo not given) | inactive | inactive | inactive | inactive | inactive | 15.6 µM (active) and inactive | 4.4 µM (active) and 54.5 µM (active) | inactive | inactive | 
12 | CCCCCCCCCC(CC)c1ccc(S(=O)(=O)O)cc1 (stereo not given) |  |  | 48.9 µM (active) and 21.3 µM (active) |  | inactive and 21.3 µM (active) and 21.9 µM (active) | inactive |  | 49.5 µM (active) [middle of 4 runs] |  | 
13 | Cc1cccc(N=Nc2ccc(N(C)C)cc2)c1 | inactive | inactive | inactive |  | inactive | inactive | inactive | inactive | inactive | inactive
